Results taken from PubChem BioAssay AID1159580 (chemical genetic matrix, 2015).
Where “and” joins values, the source holds several entries; their conditions need not be identical. Equal entries are not always repeated. About 2,000 (36%) of roughly 5,500 compounds were called active. Roughly 18% stayed inconclusive and do not appear here. Cut-off read from the data, not from the text of the source: active = normalized growth mostly below about 0.91 (no sharp cut-off); inconclusive = no clear call, values can overlap the other calls; inactive = mostly above about 0.92. The list shows a part of the results.

Assay: chemical genetic growth profiling, strain panel (AID 1159580);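 note: tested at 20 µM; growth read once vehicle control cultures reached saturation at 30 °C; 1 = growth at the plate median or of vehicle wells; lower values mean less growth of the strain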
Conditions: S. cerevisiae deletion strains, growth OD

Measured: normalized growth

O=C1NS(=O)(=O)c2ccccc21
inactive: locus YAL013W, strain DEP1, active compounds read low 1.01 | locus YAL021C, strain ccr4, active compounds read low 0.965 | locus YAL026C, strain drs2, active compounds read low 1.04 | locus YAL030W, strain snc1, active compounds read low 1.02 | locus YBL061C, strain skt5, active compounds read low 1.03 | locus YBR009C, strain hhf1, active compounds read low 1.03 | locus YBR021W, strain FUR4, active compounds read low 1.02 | locus YBR023C, strain chs3, active compounds read low 1.02 | locus YBR171W, strain sec66, active compounds read low 1.03 | locus YBR229C, strain ROT2, active compounds read low 1.01 | locus YBR231C, strain swc5, active compounds read low 1.02 | locus YBR279W, strain paf1, active compounds read low 1.01 | locus YCL011C, strain gbp2, active compounds read low 1.02 | locus YCL016C, strain dcc1, active compounds read low 0.988 | locus YCL029C, strain bik1, active compounds read low 0.994 | locus YCL061C, strain MRC1, active compounds read low 1.02 | locus YCL069W, strain vba3, active compounds read low 1.02 | locus YCR088W, strain abp1, active compounds read low 1.02 | locus YDL005C, strain med2, active compounds read low 1.03 | locus YDL035C, strain GPR1, active compounds read low 0.994 | locus YDL040C, strain nat1, active compounds read low 1.02 | locus YDL074C, strain BRE1, active compounds read low 1.01 | locus YDL101C, strain DUN1, active compounds read low 1.01 | locus YDL134C, strain PPH21, active compounds read low 1 | locus YDL185W, strain tfp1, active compounds read low 0.994 | locus YDL192W, strain arf1, active compounds read low 1 | locus YDR001C, strain nth1, active compounds read low 1.01 | locus YDR069C, strain doa4, active compounds read low 1.04 | locus YDR101C, strain arx1, active compounds read low 0.983 | locus YDR137W, strain rgp1, active compounds read low 1.03 | locus YDR159W, strain sac3, active compounds read low 1.11 | locus YDR162C, strain NBP2, active compounds read low 0.998 | locus YDR195W, strain ref2 0.993 | locus YDR297W, strain sur2, active compounds read low 1.02 | locus YDR318W, strain mcm21, active compounds read low 0.979 | locus YDR334W, strain swr1, active compounds read low 1.02 | locus YDR335W, strain msn5, active compounds read low 1.01 | locus YDR388W, active compounds read low 0.991 | locus YDR392W, strain spt3, active compounds read low 0.957 | locus YDR502C, strain sam2, active compounds read low 0.995 | locus YEL003W, strain gim4, active compounds read low 1.03 | locus YEL037C, strain rad23, active compounds read low 1.01 | locus YEL061C, strain CIN8 (second series), active compounds read low 1.02 | locus YEL061C, strain CIN8, active compounds read low 1.01 | locus YER015W, strain faa2, active compounds read low 1.02 | locus YER016W, strain bim1, active compounds read low 1.02 | locus YER110C, active compounds read low 0.987 | locus YER111C, strain swi4, active compounds read low 1.02 | locus YER155C, strain BEM2 (second series), active compounds read low 1.07 | locus YER155C, strain BEM2, active compounds read low 0.997 | locus YER167W, strain BCK2, active compounds read low 1 | locus YFR010W, strain ubp6, active compounds read low 1.03 | locus YGL078C, strain dbp3, active compounds read low 1 | locus YGL086W, strain mad1, active compounds read low 0.998 | locus YGL167C, strain pmr1, active compounds read low 1.02 | locus YGL173C, strain kem1, active compounds read low 1.06 | locus YGL227W, strain vid30, active compounds read low 1.02 | locus YGL240W, strain doc1, active compounds read low 1.05 | locus YGL248W, strain PDE1, active compounds read low 1.03 | locus YGL253W, strain hxk2, active compounds read low 1.05 | locus YGR078C, strain PAC10, active compounds read low 1.05 | locus YGR135W, strain pre9, active compounds read low 0.984 | locus YGR252W, strain gcn5, active compounds read low 0.976 | locus YHR013C, strain ard1, active compounds read low 1.02 | locus YHR027C, strain rpn1, active compounds read low 1.05 | locus YHR030C, strain SLT2, active compounds read low 1 and 0.989 | locus YHR079C, strain IRE1 (second series), active compounds read low 0.984 | locus YHR079C, strain IRE1, active compounds read low 0.984 | locus YHR094C, strain hxt1, active compounds read low 0.988 | locus YHR129C, strain ARP1, active compounds read low 1.02 | locus YHR142W, strain chs7, active compounds read low 1.03 | locus YHR200W, strain rpn10, active compounds read low 0.991 | locus YIL066C, strain RNR3, active compounds read low 1.02 | locus YIL073C, strain SPO22, active compounds read low 0.958 | locus YIL125W, strain kgd1, active compounds read low 0.989 | locus YIR030C, strain dcg1, active compounds read low 0.998 | locus YJL092W, strain hpr5, active compounds read low 1.02 | locus YJL095W, strain BCK1 (second series), active compounds read low 1.02 | locus YJL095W, strain BCK1, active compounds read low 1.04 and 0.999 | locus YJL115W, strain asf1, active compounds read low 1.02 | locus YJL129C, strain trk1, active compounds read low 1.04 | locus YJL134W, strain LCB3, active compounds read low 0.999 | locus YJL154C, strain vps35, active compounds read low 1.02 | locus YJL164C, strain tpk1, active compounds read low 0.993 | locus YJL166W, strain qcr8, active compounds read low 1.04 | locus YJL168C, strain set2, active compounds read low 0.984 | locus YJL187C, strain SWE1 (second series), active compounds read low 1.03 | locus YJR043C, strain POL32, active compounds read low 0.977
